Laboratory results published in PubChem BioAssay (NCI).
This is part of a sample that, as a whole, favours compounds with a hit. Of some 83,000 tested, about 20% had one in any assay.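 Activity criterion: percent growth below 10, measured after cells in 96-well plates were exposed to a single compound concentration for 48 hours.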 A number with no mark means an inactive call. Active and inactive are the calls of the source.

Each compound was assayed on MOLT-4 leukemia (assay: NCI-60 one-dose screen, 48 h (100 = growth as untreated, 0 = no growth, -100 = all killed)). Conditions: 10 µM unless noted.
Experimental: Growth inhibition of the MOLT-4 human tumor cell line is measured as a screen for anti-cancer activity. Cells are grown in 96 well plates and exposed to the test compound for 48 hours. Compounds are tested at a single concentration, which is 10^-5 M for most compounds. The reported endpoint is percent growth (GI% or GIPRCNT), where numbers from 0 - 100% represent growth inhibition, and numbers from -100% - 0 represent cell death. For example, a value of 40 represents 60% growth inhibition. A value of 0 means no net growth occurred over the course of the experiment. A value of -40 indicates 40% of cells at the beginning of the experiment died by the end of the experiment. A value of -100 means all cells are dead at the end of the experiment.
NCI-60 Human Tumor Cell Lines Screen was performed using the standard one-dose NCI protocol, which is described in more detail at https://dtp.cancer.gov/discovery_development/nci-60/default.htm.
Compounds with GIPRCNT values below 10 were considered active. Activity score was based on GIPRCNT using the following formula: […]
Score is 0 for GIPRCNT values of 100 or above, 50 for GIPRCNT values of 0, and 100 for GIPRCNT values of -100.
`O=[N+]([O-])c1ccc2c(c1)Cc1cc(F)ccc1-2` was tested, and the growth was 94.1%.
`O=C1NC(=Nc2ccc(O)cc2)S/C1=C\c1cccc(Cl)c1` showed a growth of 45.4%.
`Cc1cc2c3ccccc3ccc2[n+]2ccccc12` was tested, and the growth was 2.74% (active).
`COc1cccc(-c2nn(C(C)(C)C)cc2-c2ccnc(NCCCNS(=O)(=O)c3cccc4ccccc34)c2)c1` showed a growth of 104%.
`COc1cc2c(cc1-c1c(C)noc1C)ncc1nc(C3CCOCC3)n([C@H](C)COC(F)F)c12` gave a growth of 46.6%.
`NC(=NC1C2CC3CC(C2)CC1C3)Nc1ccc(I)cc1` (stereo not given) was tested, and the growth was 5.63% (active).
In the case of `CCCCN(CCCC)CCCn1c(-c2ccccc2)ccc1-c1ccccc1`, the growth is reported as 55%.
For `CCOC(=O)c1cc(C(=O)c2ccc(O)c(O)c2)n2ccc(-c3ccn4c(C(=O)c5ccc(O)c(O)c5)cc(C(=O)OCC)c4c3)cc12`, the growth was 63.3%.
`Cc1cc(N2CCSCC2)nc(NC2CCCC(Nc3ccnc4cc(Cl)ccc34)C2)n1` (stereo not given) was tested, and the growth was -9.85% (active).
Compound `C=C1c2nc3ccccc3n2C=C(c2ccc(OC)cc2)N1Cc1ccccc1` has a growth of 71.5%.
For `COc1ccc2c(c1)O/C(=C\c1cccc(OCC(=O)Nc3nc4c(s3)CCCC4)c1)C2=O`, the growth was 25.3%.
For `C=C(C)C1CC(O)C2(C)CCCC3C2C1CC(C)C3(C)CC/C(C)=C/C(O)C1CCC(=O)c2c(OC)cc(OC)cc21` (stereo not given), the growth was 21.7%.
With `COc1cc(/C=C/C(=O)c2cccnc2Nc2ccc(F)cc2)cc(OC)c1OC` the growth was 5.4% (active).
For `COc1ccc(Nc2c3c4c(cccc4[nH]c2=O)C(=O)c2ccccc2-3)cc1`, the growth was 1.81% (active).
For `Cc1ccc(NC(=O)/C=C/c2ccccc2)c(C(N)=O)c1`, the growth was 30.7%.
`Cn1cc(-c2nonc2-c2cn(C)c3ccc(F)cc23)c2cc(F)ccc21` was tested, and the growth was 29.1%.
For `CC1=C[C@H]2c3c(c(O)c(O)c4oc5c(C)cccc5c(=O)c34)[C@H](c3cc(O)c(O)c4oc5c(C)cccc5c(=O)c34)[C@H]2C(C)(C)C1`, the growth was 3.99% (active).
`O=C(COc1ccc(/C=C2\COc3ccccc3C2=O)cc1)Nc1nccs1` gave a growth of 22.5%.
In the case of `CCCCCC(=O)Oc1ccc(/C(=C(\C)c2ccc(OC)cc2)c2ccc(OCCN3CCCCC3)cc2)cc1`, the growth is reported as 25.1%.
For `CC(=O)O[C@H]1[C@@H]2OC(=O)C(CSc3ccccc3)[C@@H]2C[C@H]2O[C@]2(C)CC/C=C(\C)CCC[C@@H]1C` (stereo not given in full), the growth was 22.7%.
`O=C1c2ccccc2OC=C(c2ccccc2)N1CCCCNc1ccc(S(=O)(=O)Nc2ncccn2)cc1` gave a growth of 85.3%.
With `COc1cc(C)c(C2C(C#N)=C(N)Oc3n[nH]c(-c4cccs4)c32)cc1C(C)C` (stereo not given) the growth was 79.4%.
Compound `C=CC(=O)Nc1cccc(-c2nc(SC)nc(Nc3cccc(OC)c3)c2C#N)c1` has a growth of 39.5%.
`Oc1ccc(N=Cc2ccccc2O)cc1` gave a growth of 89.6%.
`CSc1ccc(-c2ccccc(=O)c2O)cc1` was tested, and the growth was 2.65% (active).
`CCNc1ncnc2c1cnn2C1CCCO1` (stereo not given) showed a growth of 92.3%.
For `Cc1cc(C)c2nc3nc(C)cc(C)c3c(N)c2c1`, the growth was -18.6% (active).
`O=[N+]([O-])c1cnc(N2CCN(CC3CC3)CC2)nc1N1CCN(CC2CC2)CC1` gave a growth of 103%.
`CC(C)CC1C(=O)N2CCC[C@H]2C2(O)O[C@](NC(=O)C3C=C4c5cccc6[nH]c(Br)c(c56)C[C@H]4N(C)C3)(C(C)C)C(=O)N12` (stereo not given in full) was tested, and the growth was 15.9%.
With `COc1cccc(/C=N/NC(=O)c2ccccc2Nc2ccnc(C(F)(F)F)c2)c1O` the growth was 34.1%.
Compound `CCOC(=O)c1c(C)oc2ncnc(N3CCN(C(=S)Nc4ccccc4)CC3)c12` has a growth of 91.3%.
`C#CCOc1ccc2ncnc(NCc3cccc(NC(=O)CCl)c3)c2c1` was tested, and the growth was 3.48% [8.25 µM] (active).
In the case of `Cc1cc(N2CCOCC2)nc(NCc2cc(Nc3ccnc4cc(Cl)ccc34)ccc2F)n1`, the growth is reported as -30.3% (active).
`CC(O)CN1CC(O)=C(c2nc3ccccc3s2)C1=N` (stereo not given) showed a growth of 103%.
`COc1ccc(NC(=O)c2ccc(/C=C/C(=O)c3ncc[nH]3)cc2)cc1` showed a growth of 62.4%.
Compound `O=C(N/N=C/c1c[nH]c2ccccc12)c1cc(-c2ccccc2)on1` has a growth of 69.5%.
`Fc1ccc(CNc2cccc3[nH]c(C(F)(F)F)nc23)cc1` showed a growth of 41.7%.
`CN1CCN=C1c1ccc(NC(=O)c2ccc(C(=O)Nc3ccc(C4=NCCN4C)cc3)cc2)cc1` showed a growth of 100%.
In the case of `CC[C@@H](C(=O)[C@@H](C)[C@@H](O)[C@H](C)[C@@H]1O[C@@H]([C@@H](CC)C(=O)O)CC[C@@H]1C)[C@H]1OC2(C=C[C@@H](O)[C@]3(CC[C@@](C)([C@H]4CC[C@](O)(CC)[C@H](C)O4)O3)O2)[C@H](C)C[C@@H]1C` (stereo not given in full), the growth is reported as -8.95% (active).
`N#C/C(=C\c1ccc(-c2ccc(Cl)c(Cl)c2)o1)c1nc(-c2ccco2)cs1` was tested, and the growth was 104%.
